# High-throughput results: PubChem BioAssay, National Center for Advancing Translational Sciences (NCATS)
# Hits are enriched below; roughly 0.97% of the tested compounds scored in any of these assays.
# MBNL1-CUG inh = inhibitors of human MBNL1 binding to CUG repeat RNA; Q9NR56; AID 2675; actives 0.036% (n = 280,000); Potency, µM (series often up to 57.5 µM), usual class: inhibitors; TR-FRET MBNL1-His/biotin-(CUG)12 binding, 665/545 ratio; active = well fitted inhibition curve with a large enough effect in the signal ratio, with a control signal flat, not every such curve was filed as active; inconclusive = small, poorly fitted or top-dose-only effect, or effect the other way, or a change in a side signal; inactive = no such curve, though single readings can be large or run the other way; the % refers to the signal ratio
# Target sequence (Q9NR56 whole entry, looked up): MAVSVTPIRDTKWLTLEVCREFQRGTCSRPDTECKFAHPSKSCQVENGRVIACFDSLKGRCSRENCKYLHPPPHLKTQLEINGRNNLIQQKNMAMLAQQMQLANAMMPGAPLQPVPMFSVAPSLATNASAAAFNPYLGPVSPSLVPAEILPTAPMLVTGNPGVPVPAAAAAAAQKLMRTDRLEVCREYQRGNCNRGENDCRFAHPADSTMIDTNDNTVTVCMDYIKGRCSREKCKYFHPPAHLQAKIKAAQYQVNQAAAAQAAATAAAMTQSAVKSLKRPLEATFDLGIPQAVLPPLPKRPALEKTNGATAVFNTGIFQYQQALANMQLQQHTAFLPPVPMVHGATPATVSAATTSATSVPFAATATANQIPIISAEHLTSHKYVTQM
#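 Compounds (final 92 nM to 58 uM) are added to His-tagged MBNL1 and biotin-(CUG)12, then terbium anti-His antibody and streptavidin-XL665 (5 nM final). After 60 min at room temperature, the 665/545 nm ratio is read.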
# Akt phos inh = blocks phosphorylation of Akt; Neuro2A IGF-stimulated pAkt S473 HTRF, 20 min; active compounds read low; activity change, % for hits at 50 µM; actives 0.32% (n = 360,000); in the data active = activity change below about -80%; inconclusive = mostly about -51% to -80%
#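 Single-point screen (50 µM final compound) in Neuro2A cells stimulated 20 min with 6 nM IGF at 37 deg C. After lysis, Ser473-phosphorylated Akt read by HTRF (ex 330 nm, em 615/665 nm) as the 665/615 ratio.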
# Epigenetic reg = epigenetic control regulation, reporter derepression; murine LDR cells, GFP reporter derepression, 30 h; Potency, µM (doses to about 53.9 µM), most hits filed as activators; actives 0.2% (n = 280,000); note: nearly all actives have a fitted effect of over 60% in size
#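 Readout is the number of GFP-expressing murine LDR cells, counted by cytometry following washing. Cells were treated with compound for 30 h at 37 C; the stably integrated CMV-GFP locus is normally silent.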
# uPA generation = cell surface uPA generation inhibition | Potency, µM (highest dose often 38.3 µM), usual class: inhibitors | cell surface uPA generation assay, qHTS | AID 540303 | actives 0.31% (n = 330,000); active = well fitted inhibition curve with a large enough effect; inconclusive = small, poorly fitted or top-dose-only effect; inactive = no such curve, though single readings can be large or run the other way; tested in mouse RAW 264.7 cells; note: nearly all actives have a fitted effect of over 55% in size
# Mm-Cpn inhibitor = inhibitors of Methanococcus maripaludis chaperonin TRiC (MmCpn); actives 0.031% (n = 330,000); purified Mm-Cpn ATPase, ADP Transcreener TR-FRET; Potency, µM (top dose mostly 76.9 µM), usual class: inhibitors; note: nearly all actives have a fitted effect of over 80% in size
#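 Eu-cryptate anti-ADP/ADP-d2 competition gives a ratio inversely related to ADP. Enzyme at 25 nM was pre-exposed to compound for 10 min, then given 10 uM ATP for 30 min, 37°C throughout.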
# CCT modulator = cytosolic chaperonin activity modulation | purified chaperonin ATPase assay, HTRF ADP detection, 30 min | activity change, % (test concentration not listed), hits read low | actives 0.3% (n = 360,000); in the data active = activity change below about -30%
#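 Nucleotide hydrolysis assay: TRiC at 20–40 nM final (set by batch activity) with 10 uM ATP, 30 min at 37 °C, in presence of 76 uM compound. Detection by competitive ADP HTRF, 30 min ambient.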
# MBNL1 TRFRET = confirmation of inhibitors of human MBNL1-poly(CUG) RNA binding. Potency, µM (titrated, usually from 57.6 µM), usual class: inhibitors. AID 493199. actives 50% (n = 140). TR-FRET MBNL1-His / biotin-(CUG)12 binding, 60 min. shares compounds with MBNL1-CUG inh
# MBNL1 AlphaScrn = MBNL1-CUG RNA binding inhibition, AlphaScreen validation; shares compounds with MBNL1-CUG inh; AlphaScreen MBNL1-His / biotin-(CUG)12 binding; Potency, µM (top dose mostly 57.7 µM), most hits filed as inhibitors; actives 30% (n = 140)
# Menin-MLL HTRF = MBNL1-CUG RNA binding inhibitor counterscreen activity. shares compounds with MBNL1-CUG inh. His-Menin/biotin-MLL peptide TR-FRET counterscreen. Potency, µM (series often up to 57.6 µM), usual class: inhibitors. actives 20% (n = 120). AID 651843
# A number is an active result; . = inactive; ? = inconclusive; / = not tested or not shown; [ ] = dose if it differs, or a comment. Unless noted, calls come from the whole dose curve; as a rule, active = well fitted curve in the direction sought with a large enough effect; inconclusive = small, poorly fitted or top-dose-only effect, or another doubt; inactive = no such curve, though single readings can be large; an effect the other way counts as inactive or inconclusive.
SMILES,MBNL1-CUG inh,Akt phos inh,Epigenetic reg,uPA generation,Mm-Cpn inhibitor,CCT modulator,MBNL1 TRFRET,MBNL1 AlphaScrn,Menin-MLL HTRF
O=C(NCCCN1CCOCC1)c1ccc2c(c1)N(Cc1cccc(Cl)c1)C(=O)CS2,.,.,/,.,.,.,/,/,/
CC(=O)c1cccc(NC(=O)Nc2cccnc2)c1,25.1µM,.,.,.,.,.,25.9µM,.,?
COc1ccc(N2CCN(CC(=O)Nc3ccc(-n4cnnn4)cc3)CC2)cc1,.,.,.,.,.,.,.,?,.
Cc1ccc(N(C)C2=NC(=O)CS2)cc1Cl,.,.,/,.,.,.,/,/,/
CCNC(=O)c1c(NC(=O)COc2ccc(F)cc2)sc2c1CCCC2,/,/,.,/,/,/,/,/,/
CC(=O)c1cccc(NC(=O)c2c(-c3c(F)cccc3Cl)noc2C)c1,/,.,/,.,.,.,/,/,/
COc1ccc(-c2nc(SCC(=O)Nc3cc(C)on3)n[nH]2)cc1,39.8µM,.,.,.,.,.,16.3µM,.,?
CN(Cc1ccc(F)cc1)C(=O)c1ccc(NC(=O)CC2SC(N3CCCC3)=NC2=O)cc1 (stereo not given),/,.,/,.,.,.,/,/,/
Cc1cc(N2CCN(C)CC2)nc2ccc(NC(=S)NCCN3CCc4ccccc4C3)cc12,25.1µM,.,.,?,.,.,.,.,.
CN1CCN(C(=O)c2ccccc2NC(=O)c2ccccc2Br)CC1,.,.,/,.,.,.,/,/,/
OC(COc1ccccc1CNCc1cccnc1)CN1CCc2ccccc2C1 (stereo not given),12.6µM,.,.,.,.,.,16.3µM,?,?
CC1(C)CCC2=C(O1)c1ccccc1C(=O)C2=O,?,/,.,/,/,/,?,20µM,/
COc1ccc(OC(=O)CN2C(=O)C3C4CCC(C4)C3C2=O)cc1 (stereo not given),/,.,.,.,.,.,/,/,/
Cc1nn(-c2ccccc2)c(C)c1/C=N/n1cnnc1,.,.,.,.,.,.,/,/,/
CC(=O)Nc1ccc(NC(=O)c2cc(-c3cc(C)c(C)cc3O)n[nH]2)cc1,10µM,.,/,.,.,.,?,41.1µM,.
Cc1ccc(/C=c2/sc3n(c2=O)CCCN=3)o1,.,.,.,.,.,.,?,.,.
O=C(Nc1ccc(S(=O)(=O)NC2=NCCCCC2)cc1)c1cccs1,/,.,/,.,.,.,/,/,/
Nc1ccc2c(c1)C(=O)C(=O)c1ccccc1-2,?,?,.,.,?,.,?,6.51µM,.
O=C(NC1(O)C(=O)c2ccccc2C1=O)c1ccccc1,/,.,.,.,.,.,20.6µM,13µM,.
O=C(CSc1nnc(-c2ccncc2)o1)Nc1cccc(F)c1,/,.,/,.,.,.,/,/,/
O=C(NC1CCCCC1)c1ccccc1NC(=O)C1CC(=O)N(c2ccc(Cl)cc2)C1 (stereo not given),15.8µM,.,.,/,.,.,.,?,.
Cn1nc(-c2ccc(Cl)cc2)nc2c(=O)n(C)c(=O)nc1-2,?,/,?,/,.,/,0.651µM,0.259µM,.
Cc1ccc(S(=O)(=O)Oc2ccccc2/C=N/N=C(N)N)cc1,17.8µM,.,.[10.1 µM],.,.[15.4 µM],.,16.3µM,.,?
CN(C)c1ccc(-c2nccc(NCCN3CCOCC3)n2)cc1,/,/,.,/,/,/,/,/,/
COc1ccc(C2=NN(C(=S)Nc3ccccc3)C(c3ccccc3)C2)cc1 (stereo not given),/,.,.,.,.,.,/,/,/
O=C(NC1CCCCC1)c1ccccc1NC(=O)C1CC(=O)N(c2ccccc2)C1 (stereo not given),39.8µM,.,.,/,.,.,.,.,.
COCCNC(=O)CCC1CCN(Cc2ccc(-c3ccccc3)cc2)CC1,15.8µM,.,/,.,.,.,6.51µM,.,8.19µM
CC(=O)Nc1nc(-c2ccc(Cl)cc2)nc(C)c1C(C)=O,25.1µM,.,.,.,.,.,?,?,?
